Source: PubChem (Broad Institute)
IDE exosite FP: exo-site inhibitors of human IDE, primary screen, biochemical, fluorescence anisotropy, probe displacement; Insulin-degrading enzyme (Homo sapiens), P14735; purified IDE, FL-6b probe fluorescence polarization; hits give low values; z-score at 20 µM; 17,000 tested, 6.3% active; AID 1259349, 2017;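 active = z-score of -3 or lower, meaning strong loss of probe binding signal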;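 note: His-tagged human IDE residues 42-1019 made in E. coli with 30 nM FL-6b probe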
Target sequence (P14735 42-1019 limits assumed): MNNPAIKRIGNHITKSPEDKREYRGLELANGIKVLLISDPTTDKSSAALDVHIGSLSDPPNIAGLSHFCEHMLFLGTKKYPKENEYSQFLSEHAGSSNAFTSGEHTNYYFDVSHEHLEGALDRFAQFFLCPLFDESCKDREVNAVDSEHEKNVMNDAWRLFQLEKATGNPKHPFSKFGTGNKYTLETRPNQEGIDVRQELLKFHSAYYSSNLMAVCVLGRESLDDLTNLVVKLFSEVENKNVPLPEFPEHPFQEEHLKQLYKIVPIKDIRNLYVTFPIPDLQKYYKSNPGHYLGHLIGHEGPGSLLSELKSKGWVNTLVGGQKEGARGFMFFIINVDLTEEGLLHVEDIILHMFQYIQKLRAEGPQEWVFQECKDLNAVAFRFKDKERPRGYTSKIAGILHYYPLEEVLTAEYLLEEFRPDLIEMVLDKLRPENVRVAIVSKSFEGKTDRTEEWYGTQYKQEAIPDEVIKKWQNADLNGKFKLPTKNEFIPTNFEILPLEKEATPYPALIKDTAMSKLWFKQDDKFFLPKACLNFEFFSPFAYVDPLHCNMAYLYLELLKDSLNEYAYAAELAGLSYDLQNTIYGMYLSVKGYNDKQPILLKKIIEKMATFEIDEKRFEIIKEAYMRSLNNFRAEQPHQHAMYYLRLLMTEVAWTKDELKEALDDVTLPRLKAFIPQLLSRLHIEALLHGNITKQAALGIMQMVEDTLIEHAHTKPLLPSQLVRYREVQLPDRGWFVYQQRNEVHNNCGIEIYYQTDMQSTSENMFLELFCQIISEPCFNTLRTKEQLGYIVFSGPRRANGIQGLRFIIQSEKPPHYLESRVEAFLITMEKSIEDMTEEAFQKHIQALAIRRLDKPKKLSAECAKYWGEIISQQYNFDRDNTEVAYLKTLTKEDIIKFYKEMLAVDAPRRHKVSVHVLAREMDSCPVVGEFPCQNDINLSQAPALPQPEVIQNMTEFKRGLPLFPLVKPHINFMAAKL
* hit, by the source's call; ! = not confirmed by another sample. The sample as a whole holds a higher share of hits than the screen did.

SMILES	IDE exosite FP
N#C[C@H]1[C@H](c2ccccc2)[C@H](CO)N1S(=O)(=O)Cc1ccccc1	1.3
COc1ccc(-c2ccc(C3[C@@H]4CN(S(=O)(=O)c5ccccc5C)C[C@H]3N4)cc2)cc1 (stereo partly drawn)	-0.84
COc1ccccc1-c1ccc([C@@H]2[C@@H](CO)N3CCCCN(C(=O)NC4CCCC4)C[C@H]23)cc1	-8.4*
O=C(c1ccc(F)cc1)N1CC(=O)N2[C@H](C1)[C@@H](c1ccc(-c3ccccc3F)cc1)[C@@H]2CO	3.9
O=C(Cc1cccnc1)N1CC(=O)N2[C@H](C1)[C@H](c1ccc(/C=C/c3ccccc3)cc1)[C@@H]2CO	-5*
C[C@@H]1CN([C@H](C)CO)C(=O)CCCn2nncc2CO[C@@H]1CN(C)C(=O)Nc1cccc(Oc2ccccn2)c1	-1.6
CCCNC(=O)N1[C@H](CO)[C@H](c2ccccc2)[C@@H]1CNC(=O)C1CC1	4
O=C(CC1CC1)N1CC(=O)N2[C@@H](CO)[C@@H](c3ccc(C#Cc4ccccc4)cc3)[C@@H]2C1	-11*
N#C[C@H]1[C@@H](c2ccccc2-c2ccccc2F)[C@H](CO)N1C(=O)C1CCOCC1	-0.42
OC[C@@H]1[C@H](c2ccc(C#Cc3ccccc3F)cc2)[C@@H]2CN(CC3CCOCC3)CCCCN12	-1.7
COc1ccc(-c2ccc([C@@H]3[C@H]4CN(C(=O)C5CCOCC5)CC(=O)N4[C@H]3CO)cc2)cc1	-1.5
COc1ccc(C#Cc2ccc([C@@H]3[C@H]4CN(Cc5ccncc5)CCCCN4[C@H]3CO)cc2)cc1	4.9
COc1ccc(-c2ccc([C@@H]3[C@@H](C#N)N(C(=O)NC4CCCCC4)[C@H]3CO)cc2)cc1	1.1
OC[C@@H]1[C@H](c2ccc(-c3ccc(F)cc3)cc2)[C@H]2CN(Cc3ccncc3)CCCCN12	4.3
CC(=O)N1CCCCN2[C@@H](CO)[C@@H](c3ccc(-c4ccccc4)cc3)[C@@H]2C1	-1.8
CN(C)CC(=O)N1[C@H](C#N)[C@@H](c2ccc(-c3ccccc3F)cc2)[C@@H]1CO	-2.6
CS(=O)(=O)N1CC(=O)N2[C@@H](CO)[C@H](c3ccc(C#CCc4ccccc4)cc3)[C@@H]2C1	3.2
COc1cccc(-c2ccc([C@H]3[C@H]4CN(C(=O)NC(C)C)CCCCN4[C@H]3CO)cc2)c1	-10*
CC(=O)N1CCCCN2[C@H](CO)[C@@H](c3ccc(C#Cc4ccccc4F)cc3)[C@@H]2C1	-7.5*
Cc1ccccc1-c1ccc([C@@H]2[C@H]3CN(S(=O)(=O)c4cn(C)cn4)CCCCN3[C@H]2CO)cc1	-19*
CCS(=O)(=O)N1CCCCN2[C@H](CO)[C@@H](c3ccc(-c4ccccc4C)cc3)[C@@H]2C1	-18*
O=C(c1ccncc1)N1CCCCN2[C@H](C1)[C@H](c1ccc(C#Cc3ccccn3)cc1)[C@@H]2CO	-2.2
O=C(C[C@H]1CC[C@@H]2[C@H](COC[C@H](O)CN2Cc2ccc(F)cc2)O1)NCCc1ccccc1	-1.4
O=C(Cc1ccccn1)N1CC(=O)N2[C@H](CO)[C@H](c3ccc(C#CC4CC4)cc3)[C@@H]2C1	3.4
C[C@H]1CNC(=O)[C@H](Cc2ccc(C(F)(F)F)cc2)CCn2nncc2COC1	0.65
SMILES	IDE exosite FP
COc1ccc(-c2ccc([C@@H]3[C@H](C#N)N(C(=O)c4cccnc4)[C@H]3CO)cc2)cc1	-1.9
Cc1ccccc1-c1ccc(C2[C@H]3CNC[C@@H]2N3S(=O)(=O)Cc2ccccc2)cc1 (stereo partly drawn)	-7.3*
COc1ccc(-c2ccc([C@@H]3[C@@H](CO)N4C(=O)CN(C(=O)c5cccnc5)C[C@H]34)cc2)cc1	0.58
Cc1cccc(-c2ccc([C@@H]3[C@@H](CO)N4CCCCN(Cc5ccncc5)C[C@@H]34)cc2)c1	-4.9*
C[C@H](CO)N1C[C@H](C)[C@@H](CN(C)C(=O)Nc2ccc3c(c2)OCO3)OCCCC[C@H](C)Oc2ccc(NS(=O)(=O)c3ccc(F)cc3)cc2C1=O	1.4
O=C(c1ccncc1)N1C[C@@H]2N[C@H](C1)C2c1ccc(-c2ccncc2)cc1 (stereo partly drawn)	3.2
Cc1cccc(-c2ccc([C@H]3[C@H](CO)N4CCCCN(C(=O)c5cccnc5)C[C@@H]34)cc2)c1	1.1
COCC(=O)Nc1ccc2c(c1)C(=O)N(C)[C@@H]1CC[C@@H](CC(=O)NCCCN(C)C)O[C@H]1CO2	0.71
COc1ccc(C#Cc2ccc([C@@H]3[C@H](CO)N4CCCCN(C(=O)Nc5ccccc5F)C[C@@H]34)cc2)cc1	3
CO[C@@H]1CN(C)C(=O)c2ccc(NS(C)(=O)=O)cc2OC[C@@H](C)N(CC2CC2)C[C@H]1C	3
CCCC(=O)N1CCC2(CC1)CN(Cc1ccc(Cl)cc1)[C@@H](CO)c1[nH]c3cc(OC)ccc3c12	-1.7
CN(C)C(=O)c1ccc(-c2ccc([C@H]3[C@H]4CN(C(=O)C5CC5)CCCCN4[C@H]3CO)cc2)cc1	2.2
O=C(Nc1ccccc1F)N1CC(=O)N2[C@H](CO)[C@H](c3ccc(C#CC4CCCC4)cc3)[C@@H]2C1	2.3
COCC(=O)N1CCCCN2[C@@H](CO)[C@H](c3ccc(C#Cc4cccnc4)cc3)[C@@H]2C1	-6.3*
O=C(CN1CCOCC1)N1CC(=O)N2[C@H](C1)[C@H](c1ccc(-c3cccc(F)c3)cc1)[C@@H]2CO	-1.5
O=C(c1ccncc1)N1CC(=O)N2[C@@H](CO)[C@H](c3ccc(-c4ccccc4F)cc3)[C@@H]2C1	-4.8*
CC[C@H]1C/C=C\C[C@H](c2ccc(OC)cc2OC)NC(=O)[C@H](C)CC(=O)N1	1.3
O=C(C1CC1)N1CC(=O)N2[C@H](CO)[C@@H](c3ccc(-c4ccccc4F)cc3)[C@H]2C1	1.8
O=C(c1ccccc1)N1CC(=O)N2[C@H](CO)[C@@H](c3ccc(C#CCC4CCCC4)cc3)[C@@H]2C1	3.4
N#C[C@H]1N[C@H](CO)[C@H]1c1ccc(-c2ccccc2F)cc1	4.7
O=C1N[C@@H](c2ccccc2)COCc2cnnn2CC[C@@H]1Cc1ccc(C(F)(F)F)cc1	-0.3
O=C(C1CCOCC1)N1CC(=O)N2[C@H](CO)[C@@H](c3ccc(Br)cc3)[C@H]2C1	0.54
COc1ccc(C#Cc2ccc([C@@H]3[C@@H](CO)N4CCCCN(C(=O)c5ccncc5)C[C@H]34)cc2)cc1	1.7
OC[C@H]1[C@@H](c2ccc(-c3ccccc3F)cc2)[C@@H]2CN(Cc3cncnc3)CCCCN12	-2.7
COc1ccc(NC(=O)N2CCCCN3[C@@H](CO)[C@@H](c4ccc(-c5ccccc5F)cc4)[C@@H]3C2)cc1	-1.2
C/C=C/c1ccc([C@H]2[C@@H](CNC(C)=O)N(C(=O)Cc3cccnc3)[C@H]2CO)cc1	4
Cc1ccccc1-c1ccc(C2[C@@H]3CN(C(=O)c4ccc(F)cc4)C[C@H]2N3)cc1 (stereo partly drawn)	-10*!
C[C@@H]1CCCCO[C@@H](CN(C)C(=O)CCC(F)(F)F)[C@H](C)CN([C@H](C)CO)C(=O)c2cc(NC(=O)C3CCCCC3)ccc2O1	-0.27
COCC(=O)N1CCCCN2[C@H](C1)[C@@H](c1ccc(-c3cccc(C)c3)cc1)[C@@H]2CO	-5*
C/C=C/c1ccc(C2[C@@H]3CN(C(=O)NC4CCCCC4)C[C@H]2N3)cc1 (stereo partly drawn)	-0.36
